Consider eight molecules from PubChem BioAssay (Tox21).

Structures are written as SMILES. Results filed as inconclusive are left out. Activity calls are given as the source filed them. Unless noted, calls follow the shape of the dose curve; as a rule, active = well fitted curve in the direction sought with a large enough effect in the repeat runs; inconclusive = weak or mixed curves; inactive = no such curve, though single readings can be large; an effect the other way counts as inactive or inconclusive.

Assay [1] is described as follows: A CellTox Green Cytotoxicity Assay to monitor cytotoxicity in HepG2 cells - 0 hour (AID 1224882). Also: nearly all actives have a fitted effect of over 35% in size. The essentials: (§1)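 Real-time, homogeneous cytotoxicity readout: dead-cell DNA staining by CellTox Green in HepG2 monolayers, fluorescence measured at timed intervals up to 40 h of continuous compound exposure.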
Assay [2] in a line: A CellTox Green Cytotoxicity Assay to monitor cytotoxicity in HEK293 cells - 8 hour (AID 1224884). Also: nearly all actives have a fitted effect of over 35% in size. Also: potency is read from the fitted curve at half-maximal effect. Put shortly: (§2)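 Cytotoxicity was tracked continuously in HEK293 cells by a DNA-binding dye excluded from viable cells. Compounds were transferred in DMSO 5 h after seeding; fluorescence was recorded at intervals up to 40 h.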
A short description of assay [3]: qHTS RealTime-Glo MT Cell Viability Assay in HepG2 cells - 16 hour (AID 1224885). Also: nearly all actives have a fitted effect of over 50% in size. Also: potency is read from the fitted curve at half-maximal effect. Put shortly: (§3)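 Cells + NanoLuc/prosubstrate dispensed (600 cells/well) → 5 h at 37 C/5% CO2 → compounds in DMSO transferred → 40 h incubation at 37 C, luminescence read at 0, 8, 16, 24, 32, 40 h.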
Background: In qHTS, concentration-response curves come from the screen itself.

Assay [4] is described as follows: qHTS RealTime-Glo MT Cell Viability Assay in HEK293 cells - 24 hour (AID 1224886). Also: nearly all actives have a fitted effect of over 50% in size. Also: potency is read from the fitted curve at half-maximal effect. The essentials: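 Tox21 10K qHTS, HEK293, 600 cells/well, RealTime-Glo reagent co-dispensed with cells; 5 h preincubation, compound by pintool, 37 C, luminescence at 0–40 h.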
Assay [5] in a line: qHTS RealTime-Glo MT Cell Viability Assay in HEK293 cells - 8 hour (AID 1224887). Also: nearly all actives have a fitted effect of over 50% in size. Also: potency is read from the fitted curve at half-maximal effect. The essentials:
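Nonlytic bioluminescent viability monitoring. HEK293 at 600 cells/well with reagent; 5 h settle; compound transfer by pintool; plates held at 37 C and read at set time points.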

Assay [6] in a line: A CellTox Green Cytotoxicity Assay to monitor cytotoxicity in HEK293 cells - 16 hour (AID 1224888). Also: nearly all actives have a fitted effect of over 35% in size. Also: potency is read from the fitted curve at half-maximal effect. The essentials: as §2
The nature of assay [7]: qHTS RealTime-Glo MT Cell Viability Assay in HepG2 cells - 0 hour (AID 1224889). Also: nearly all actives have a fitted effect of over 50% in size. The essentials: as §3
Assay [8] in a line: A CellTox Green Cytotoxicity Assay to monitor cytotoxicity in HepG2 cells - 8 hour (AID 1224890). Also: nearly all actives have a fitted effect of over 45% in size. Put shortly: as §1
Assay [9] is described as follows: qHTS assay to identify small molecule antagonists of the estrogen receptor alpha (ER-alpha) signaling pathway using the BG1 cell line in the presence of 0.1 nM 17-beta-estradiol - cell viability counter screen (AID 1259241). Also: nearly all actives have a fitted effect of over 40% in size. Put shortly:
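Following 5 days in phenol red-free medium with charcoal-stripped serum, VM7Luc4E2 cells received test compounds alongside 0.1 nM 17beta-estradiol (final) at 37C for 22 hr. Live cells were then quantified via protease-substrate fluorescence.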

The nature of assay [10]: qHTS assay to identify small molecule antagonists of the androgen receptor (AR) signaling pathway using the MDA cell line in the presence of 0.5 nM R1881 - cell viability counter screen (AID 1259242). Also: nearly all actives have a fitted effect of over 45% in size. The essentials:
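Cytotoxicity toward MDA-kb2 cells is measured by CellTiter-Fluor live-cell protease fluorescence after 16 hr compound exposure at 37C in the presence of 0.5 nM R1881 stimulator.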

Assay [11] has as its target Androgen receptor (Homo sapiens) (UniProt P10275). The assay is described as follows: qHTS assay to identify small molecule antagonists of the androgen receptor (AR) signaling pathway using the MDA cell line in the presence of 0.5 nM R1881 (AID 1259243). Also: nearly all actives have a fitted effect of over 50% in size. The essentials: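 Steps: seed MDA-kb2 cells, incubate 5 hr at 37C; pin-transfer compounds in DMSO; add R1881 to 0.5 nM final; incubate 16 hr; add ONE-Glo, wait 30 min at room temperature; read luminescence.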

The target in assay [12] is Estrogen receptor (Homo sapiens) (UniProt P03372). The assay is described as follows: qHTS assay to identify small molecule antagonists of the estrogen receptor alpha (ER-alpha) signaling pathway using the BG1 cell line in the presence of 0.1 nM 17-beta-estradiol (AID 1259244). Also: nearly all actives have a fitted effect of over 50% in size. The essentials: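 After 5 days in hormone-depleted medium (charcoal-stripped serum, no phenol red), VM7Luc4E2 cells were seeded, incubated 24 h, then co-treated with compound and 0.1 nM (final) estradiol for 22 h before luminescence detection.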
Sequence of Estrogen receptor (Homo sapiens) (P03372 whole entry, looked up): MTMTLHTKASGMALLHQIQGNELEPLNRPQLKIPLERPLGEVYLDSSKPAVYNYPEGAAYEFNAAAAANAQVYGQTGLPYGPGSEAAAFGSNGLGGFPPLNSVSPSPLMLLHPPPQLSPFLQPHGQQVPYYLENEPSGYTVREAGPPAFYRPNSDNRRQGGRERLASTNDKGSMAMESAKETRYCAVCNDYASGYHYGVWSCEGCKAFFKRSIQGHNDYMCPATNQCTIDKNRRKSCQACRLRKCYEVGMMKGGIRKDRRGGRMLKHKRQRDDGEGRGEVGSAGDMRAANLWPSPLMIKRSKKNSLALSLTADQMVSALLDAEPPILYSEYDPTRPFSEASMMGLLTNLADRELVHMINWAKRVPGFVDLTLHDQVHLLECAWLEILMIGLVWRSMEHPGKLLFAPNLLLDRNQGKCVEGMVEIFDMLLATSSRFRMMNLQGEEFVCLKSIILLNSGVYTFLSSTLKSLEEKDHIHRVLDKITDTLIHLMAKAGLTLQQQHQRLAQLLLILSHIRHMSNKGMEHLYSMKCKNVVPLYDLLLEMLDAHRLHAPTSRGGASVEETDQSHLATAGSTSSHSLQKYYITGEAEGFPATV

Assay [13] in a line: qHTS assay to identify small molecule phospholipidosis (PLD) inducers (AID 1259344; active = well fitted curve in the direction sought with a large enough effect; an effect the other way counts as inactive or inconclusive). Put shortly: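 Quantitative HTS in HepG2: compound plus LipidTOX Red dye for 24 h, paraformaldehyde fixation with Hoechst 33342, widefield high-content imaging; amiodarone as positive and DMSO as negative control.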
Assay [14] can be described thus: qHTS assay to identify small molecule HDAC inhibitors (AID 1259364). Also: top concentration of the series differs between compounds; nearly all actives have a fitted effect of over 45% in size. Put shortly:
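Homogeneous cell-based luminescent assay of endogenous class I/II HDAC activity; HCT-116 cells, 2 h compound exposure, 30 min HDAC-Glo development at RT.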

The nature of assay [15]: qHTS assay to identify small molecule HDAC inhibitors - cell viability counter screen (AID 1259365). The essentials:
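HCT-116 wild-type, overnight attachment; 2hr drug exposure, 37C; CellTiter-Glo luminescent ATP readout after 30min RT.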

A short description of assay [16]: qHTS assay to identify small molecule antagonists of the sonic hedgehog signaling (Shh) pathway - cell viability counter screen (AID 1259367). Also: nearly all actives have a fitted effect of over 55% in size. The essentials:
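Seed 3T3 Gli1-Luc cells at 2,000 per well; incubate 4 hr; add compound in DMSO, then conditioned medium; incubate at 37C with 5% CO2; add CellTiter-Fluor after 23 hr; read fluorescence 1 hr later.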

A short description of assay [17]: qHTS assay to identify small molecule agonists of the sonic hedgehog signaling (Shh) pathway (AID 1259368; calls by dose curve;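 also: NIH/3T3-derived 3T3Gli1-Luc cells carrying a stable Gli1-driven firefly luciferase reporter; series mostly up to about 92 µM; nearly all actives have a fitted effect of over 15% in size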). The essentials: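 Steps: seed 3T3 Gli1-Luc cells, incubate 4 hr at 37 C, pin-transfer compounds in DMSO alongside a positive control, incubate 24 hr, add luciferase detection reagent, wait 30 min at room temperature, read luminescence.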
Assay [18] in a line: qHTS assay to identify small molecule antagonists of the sonic hedgehog signaling (Shh) pathway (AID 1259369; calls by dose curve; also: nearly all actives have a fitted effect of over 45% in size; also: potency is read from the fitted curve at half-maximal effect). The essentials: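 Inhibition of Shh signalling is measured as reduced Gli1-response-element firefly luciferase output in an NIH/3T3-derived stable reporter clone stimulated with conditioned medium for 24hr.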
A short description of assay [19]: A CellTox Green Cytotoxicity Assay to monitor cytotoxicity in HepG2 cells - 32 hour (AID 1224883). Also: nearly all actives have a fitted effect of over 50% in size. Also: potency is read from the fitted curve at half-maximal effect. The essentials: as §1
Assay [20] is described as follows: qHTS assay to identify small molecule agonists of the sonic hedgehog signaling (Shh) pathway - cell viability counter screen (AID 1259366). Also: nearly all actives have a fitted effect of over 50% in size. Also: potency is read from the fitted curve at half-maximal effect. The essentials:
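Compounds in DMSO were pin-transferred onto 3T3 Gli1-Luc cells that had settled 4hr; plates then stood 24hr at 37C and 5% CO2. One hour before the end, CellTiter-Fluor was added and fluorescence recorded.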

Sequence of Androgen receptor (Homo sapiens) (P10275 whole entry, looked up): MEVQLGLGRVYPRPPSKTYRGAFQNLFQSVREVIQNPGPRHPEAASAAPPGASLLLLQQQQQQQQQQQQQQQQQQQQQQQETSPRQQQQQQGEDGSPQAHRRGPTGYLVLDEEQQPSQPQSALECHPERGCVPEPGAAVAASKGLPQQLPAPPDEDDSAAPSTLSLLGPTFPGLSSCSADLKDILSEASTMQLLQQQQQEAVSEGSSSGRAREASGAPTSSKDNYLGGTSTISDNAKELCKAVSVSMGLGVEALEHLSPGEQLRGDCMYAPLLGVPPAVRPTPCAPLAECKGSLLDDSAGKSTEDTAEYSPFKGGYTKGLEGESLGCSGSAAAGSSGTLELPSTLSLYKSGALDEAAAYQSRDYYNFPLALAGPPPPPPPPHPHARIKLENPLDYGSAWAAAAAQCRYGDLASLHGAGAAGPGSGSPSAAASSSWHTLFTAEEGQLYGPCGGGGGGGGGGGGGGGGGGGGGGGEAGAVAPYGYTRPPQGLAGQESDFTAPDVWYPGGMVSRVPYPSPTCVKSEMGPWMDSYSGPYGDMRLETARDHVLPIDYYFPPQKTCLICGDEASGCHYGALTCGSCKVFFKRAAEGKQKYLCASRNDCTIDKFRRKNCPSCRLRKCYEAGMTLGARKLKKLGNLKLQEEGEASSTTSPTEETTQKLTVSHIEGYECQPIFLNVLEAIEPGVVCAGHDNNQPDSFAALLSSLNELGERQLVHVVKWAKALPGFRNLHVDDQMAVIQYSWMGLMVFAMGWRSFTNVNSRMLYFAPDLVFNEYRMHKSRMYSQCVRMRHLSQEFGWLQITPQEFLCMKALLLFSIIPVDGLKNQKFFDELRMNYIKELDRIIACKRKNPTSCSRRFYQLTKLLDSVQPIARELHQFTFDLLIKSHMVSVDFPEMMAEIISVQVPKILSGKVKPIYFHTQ

On to `CC1(C)[C@@H](O)CC[C@]2(C)[C@H]3C(=O)C=C4[C@@H]5C[C@@](C)(C(=O)O)CC[C@]5(C)CC[C@@]4(C)[C@]3(C)CC[C@@H]12`, for which the Potency entry in [1], in [2], in assay [3], in assay [4], in [5] and in assay [6] was “inactive” each time. Also, the Potency entry in assay [7], in [8], in [9], in [10], in assay [11] and in assay [12] was “inactive” throughout. The Potency result in assay [13], in [14], in [15], in assay [16], in assay [17] and in [18] was “inactive” throughout.

With `O=c1[nH]c2ccccc2n1CCCN1CCN(C(c2ccccc2)c2ccccc2)CC1`, the Potency result in assay [1], in [6], in assay [9], in assay [10], in assay [14] and in assay [15] was “inactive” throughout. For the same molecule, the Potency entry in assay [17] is “inactive”. Besides, the Potency in assay [19] was 23.9 µM (active); in assay [4] it was 19 µM (active); in assay [5], 21.3 µM (active); in assay [18], 3.35 µM (active).

As to `CC(C(=O)O)c1ccc2c(c1)[nH]c1ccc(Cl)cc12` (stereo not drawn), the Potency entry in assay [19], in assay [2], in assay [3], in assay [4], in [5] and in assay [6] was “inactive” in each case. The Potency result in assay [7], in [8], in assay [9], in [10], in [12] and in assay [13] was “inactive” each time. Besides, the Potency result in [15], in assay [20], in assay [16], in assay [17] and in assay [18] was “inactive” each time.

As to `CNC(=O)c1ccccc1Sc1ccc2c(/C=C/c3ccccn3)n[nH]c2c1`, the Potency result in assay [1], in assay [19], in [6], in [8], in assay [9] and in [17] was “inactive” each time. The results for the Potency in assay [4] and in assay [20] were 7.56 µM (active) and 13.3 µM (active), respectively.

As for `Fc1ccc(C(c2ccc(F)cc2)N2CCNCC2)cc1`, the Potency entry in assay [1], in assay [2], in assay [3], in assay [4], in assay [5] and in assay [6] was “inactive” each time. In addition, the Potency result in [8], in assay [9], in assay [10], in [12], in [14] and in assay [15] was “inactive” throughout. Moreover, the Potency result in assay [17] is “inactive”. For the same molecule, the Potency in assay [18] is 2.98 µM (active).

With `O=C1NC(=O)[C@@H]2CC=CC[C@H]12`, the Potency result in assay [1], in [2], in assay [3], in [4], in [5] and in assay [6] was “inactive” in each case. Also, the Potency result in assay [7], in assay [8], in assay [9], in assay [10], in [14] and in assay [15] was “inactive” each time. Also, the Potency result in assay [20], in assay [17] and in assay [18] was “inactive” each time.

For `O=c1c(O)c(-c2ccc(O)cc2O)oc2cc(O)cc(O)c12`, the Potency result in assay [1], in [2], in assay [3], in [4], in [5] and in assay [6] was “inactive” in each case. Further, the Potency entry in assay [8], in assay [9], in [10], in assay [12], in assay [15] and in [20] was “inactive” throughout. For the same molecule, the Potency result in assay [17] was “inactive”.

For the molecule `CCCCCCCC/C=C\CCCCCCCCN`, the Potency entry in assay [1], in assay [7], in assay [9], in [10], in assay [12] and in assay [13] was “inactive” in each case. The Potency result in [14], in assay [15], in assay [20], in assay [16], in assay [17] and in assay [18] was “inactive” throughout. Besides, the Potency is 23.9 µM (active) in assay [2]; 23.9 µM (active) in assay [3]; 21.3 µM (active) in assay [4]; 23.9 µM (active) in [5]; 23.9 µM (active) in assay [6].
